# Measurements reported in PubChem BioAssay.
# Values without a mark were called inactive. The list shows a part of the results. Calls of active or inactive are those of the source.
# Experiments:
# [1] = nonspecific thallium flux increase in parental CHO-K1, confirmation, counter-screen for KCNQ2 potentiator project, cell-based, FluxOR thallium flux, duplicate (AID 2282;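 active = signal rise of at least 3 SD above the untreated control mean, in both duplicate wells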;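 note: counter screen of KCNQ2 potentiator hits so any rise reflects channel-independent effects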); conditions: parental CHO-K1 cells, FluxOR thallium flux fluorescence; at 10 µM; stronger effect = higher value; zero = vehicle mean+3SD, 100% = vehicle-minus-blank window
# [2] = target: Potassium voltage-gated channel subfamily KQT member 1 (Homo sapiens) (UniProt P51787); assay: human KCNQ1 channel potentiation off-target, confirmation, selectivity assay for KCNQ2 potentiator project, cell-based, CHO, FluxOR thallium flux (AID 2283;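 active = fluorescence ratio rise of at least 3 SD of vehicle wells above their mean, in both replicate wells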;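 note: 0% = vehicle mean plus 3 SD and 100% = vehicle minus unstimulated blank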); conditions: CHO KCNQ1 stable, FluxOR thallium flux fluorescence; at 10 µM; stronger effect = higher value; beyond 3SD, as % of vehicle-control signal
# [3] = target: Potassium voltage-gated channel subfamily KQT member 2 (Rattus norvegicus) (UniProt O88943); assay: rat KCNQ2 channel potentiators, confirmation, cell-based, CHO, FluxOR thallium flux, duplicate (AID 2287;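 active = fluorescence ratio rising 3 SD or more over the vehicle control mean in both replicates, plus primary screen hit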;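 note: peak minus minimum thallium fluorescence divided by baseline after K/Tl stimulus; 0% = vehicle mean plus 3 SD and 100% = vehicle minus unstimulated blank difference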); conditions: CHO-KCNQ2 cells, FluxOR thallium flux fluorescence; at 10 µM; stronger effect = higher value
# [4] = target: Inward rectifier potassium channel 2 (Mus musculus) (UniProt P35561); assay: PubChem AID 2345; conditions: HEK293 Kir2.1, FluxOR thallium flux fluorescence; at 10 µM; stronger effect = higher value;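 note: 0% = vehicle mean plus 3 SD and 100% = vehicle minus no-stimulus blank window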
# [5] = target: Potassium voltage-gated channel subfamily KQT member 2 (Rattus norvegicus) (UniProt O88943); assay: potentiators of retigabine-insensitive KCNQ2 W236L, mechanism study for KCNQ2 potentiator project, cell-based, rat KCNQ2 W236L, CHO, automated patch clamp (AID 2558;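 active = current increase at least 3 SD of the untreated controls above them in both duplicate recordings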); conditions: automated patch clamp current, at 25 µM
# [6] = target: Potassium voltage-gated channel subfamily KQT member 1 (Homo sapiens) (UniProt P51787); assay: KCNQ1 potassium channel potentiators, confirmation, FluxOR thallium flux, CHO cells, duplicates (AID 493007;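 active = potentiation averaged over duplicate wells exceeding buffer-only control mean by more than 3 SD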;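 note: 0% = buffer-only wells and 100% = R-L3 activator control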); conditions: KCNQ1 cell line, FluxOR thallium flux fluorescence, at 10 µM; stronger effect = higher value, % of reference activator effect, buffer zero
# [7] = target: Potassium voltage-gated channel subfamily KQT member 2 (Rattus norvegicus) (UniProt O88943); assay: rat KCNQ2 channel potentiation, selectivity assay for KCNQ1 potentiator project, KCNQ2-CHO-K1 cells (AID 493009;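 active = mean duplicate potentiation above the buffer control mean plus 5 SD of buffer wells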;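 note: assay conditions were tuned for KCNQ1 rather than KCNQ2 modulators; signal is max minus min fluorescence divided by baseline after thallium stimulus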); conditions: FluxOR thallium flux fluorescence, at 10 µM; stronger effect = higher value, scaled: buffer 0, activator control 100
# [8] = target: Potassium voltage-gated channel subfamily KQT member 1 (Homo sapiens) (UniProt P51787); assay: KCNQ1 channel current potentiators, confirmation, orthogonal assay for KCNQ1 potentiator project, IonWorks patch clamp, KCNQ1-CHO cells (AID 493184;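 active = current rise at least 3 SD above the untreated control mean in each of two repeat wells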); conditions: automated patch clamp current, at 10 µM
# [9] = target: Voltage-gated inwardly rectifying potassium channel KCNH2 (Homo sapiens) (UniProt Q12809); assay: hERG channel inhibition, counter-screen for Kir2.1 inhibitor project, cell-based, thallium flux (AID 2236); conditions: hERG-expressing cells, at 10 µM, stronger effect = higher value;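 note: host cells are CHO cells stably expressing hERG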
# [10] = target: Potassium channel subfamily K member 9 (Homo sapiens) (UniProt Q9NPC2); assay: KCNK9 channel inhibition, selectivity assay for Kir2.1 inhibitor project, cell-based (AID 2329); conditions: KCNK9-expressing cells, ion flux inhibition; at 10 µM; stronger effect = higher value
# [11] = target: Short transient receptor potential channel 4 (Mus musculus) (UniProt Q9QUQ5); assay: mouse TRPC4 membrane potential modulation by TRPC6 hits, confirmation, selectivity assay for TRPC6 inhibitor project, cell-based, second specificity screen, HEK293 TRPC4/mu-opioid (AID 2776;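 active = compounds whose fluorescence signal differed from control wells by over 3 SD, either direction, in both duplicate plates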); conditions: HEK293 TRPC4/MOR, membrane potential dye fluorescence; at 10 µM; stronger effect = higher value; channel activated by saturating DAMGO dose
# [12] = system: transient receptor potential cation channel C4 (TRPC4), mouse; assay: mouse TRPC4 modulation by TRPC6 hits, confirmation, selectivity assay for TRPC6 inhibitor project, cell-based, HEK293 TRPC4/mu-opioid, membrane potential dye (AID 2777;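 active = rise or fall in signal beyond 3 SD of buffer-only wells in both replicate plates, either sign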;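 note: integrated kinetic ratio of fluorescence range over baseline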); conditions: membrane potential fluorescence, at 10 µM
# [13] = nonspecific membrane potential effects, parental HEK293, confirmation, counter-screen for TRPC6 inhibitor project, cell-based, second counter screen (AID 2779;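 active = membrane potential signal moving either way by over 3 SD of the maximum-effect control, in both duplicate plates, meaning non-specific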); conditions: parental HEK293 membrane potential dye fluorescence; at 10 µM; maximal acetylcholine challenge after compound addition
# [14] = membrane potential modulation in parental HEK293, confirmation, counter-screen for TRPC6 inhibitor project, cell-based (AID 2780;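 active = membrane potential signal shifting up or down by more than 3 SD of buffer-only wells, on both duplicate plates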;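 note: plate controls were buffer EC0 wells for no effect and acetylcholine ECmax wells for full effect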); conditions: parental HEK293 membrane potential dye fluorescence; at 10 µM
# [15] = target: Inward rectifier potassium channel 2 (Mus musculus) (UniProt P35561); assay: mouse Kir2.1 channel blockers, Kir2.1 inhibitor project, cell-based, secondary, automated electrophysiology (AID 463252); conditions: Kir2.1 cells, automated patch-clamp current inhibition; at 25 µM; stronger effect = higher value
# [16] = target: Short transient receptor potential channel 6 (Mus musculus) (UniProt Q61143); assay: mouse TRPC6 channel inhibitors, confirmation, HEK293 cells, membrane potential dye, duplicate (AID 488960;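 active = fluorescence ratio falls more than 5 SD below the full-stimulation control mean, in both duplicate runs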;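 for inhibition: integrated fluorescence ratio of peak minus minimum over baseline after agonist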); conditions: ACh-evoked depolarization, at 10 µM; stronger effect = higher value
# [17] = target: Short transient receptor potential channel 6 (Mus musculus) (UniProt Q61143); assay: mouse TRPC6 channel activators, confirmation, HEK293 cells, membrane potential dye, duplicate (AID 488961;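 active = ratio signal rise beyond 5 SD above unstimulated control wells' mean, seen in both duplicate runs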); conditions: HEK293-TRPC6 membrane potential dye fluorescence, FDSS; at 10 µM
# [18] = parental HEK293 membrane potential modulation, confirmation, counter-screen for TRPC6 modulator project, cell-based (AID 488924;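 active = membrane potential signal moves up or down beyond 5 SD from buffer-only wells, on both duplicate plates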); conditions: parental HEK293, membrane potential dye fluorescence; at 10 µM
# [19] = modulation of acetylcholine-evoked membrane potential, parental HEK293, confirmation, counter-screen for TRPC6 modulator project, cell-based, second counter-screen, membrane potential dye (AID 488926;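 active = membrane potential signal drops by more than 5 SD from the mean control signal, in both duplicate plates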;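 note: plate controls were acetylcholine ECmax control wells for no effect and buffer only wells for full effect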); conditions: parental HEK293, membrane potential dye fluorescence, at 10 µM, after compound, maximal acetylcholine stimulation; stronger effect = higher value
# [20] = system: Transient receptor potential cation channel subfamily C member 4 (mouse); assay: TRPC4 modulation by TRPC6 hit compounds, confirmation, selectivity assay for TRPC6 modulator project, cell-based, HEK293 TRPC4/mu-opioid, membrane potential dye, mouse (AID 488927;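 active = membrane potential signal moved up or down beyond 5 SD of buffer control wells, in both duplicate plates, actives on both sides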;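 note: plate controls were assay buffer wells for no effect and DAMGO maximal-effect wells for full effect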); conditions: membrane potential fluorescence, at 10 µM
# Potassium voltage-gated channel subfamily KQT member 1 (Homo sapiens), sequence (P51787 whole entry, looked up): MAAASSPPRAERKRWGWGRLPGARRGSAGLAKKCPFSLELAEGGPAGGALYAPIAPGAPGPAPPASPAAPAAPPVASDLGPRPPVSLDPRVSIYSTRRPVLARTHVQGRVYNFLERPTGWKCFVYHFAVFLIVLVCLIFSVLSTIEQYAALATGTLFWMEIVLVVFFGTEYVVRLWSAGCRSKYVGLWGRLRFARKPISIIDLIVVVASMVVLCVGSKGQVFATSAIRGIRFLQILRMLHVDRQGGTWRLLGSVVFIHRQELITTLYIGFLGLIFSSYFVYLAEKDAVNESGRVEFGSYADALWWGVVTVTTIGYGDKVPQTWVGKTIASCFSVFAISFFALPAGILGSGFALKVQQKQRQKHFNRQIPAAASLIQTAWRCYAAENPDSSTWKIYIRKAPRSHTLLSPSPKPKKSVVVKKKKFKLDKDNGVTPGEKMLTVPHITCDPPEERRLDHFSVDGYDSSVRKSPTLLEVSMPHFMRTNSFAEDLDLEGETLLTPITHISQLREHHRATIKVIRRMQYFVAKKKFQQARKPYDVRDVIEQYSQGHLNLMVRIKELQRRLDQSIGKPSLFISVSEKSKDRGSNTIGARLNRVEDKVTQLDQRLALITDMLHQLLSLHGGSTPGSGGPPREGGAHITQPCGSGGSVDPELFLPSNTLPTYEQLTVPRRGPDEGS
# Short transient receptor potential channel 6 (Mus musculus), sequence (Q61143 whole entry, looked up): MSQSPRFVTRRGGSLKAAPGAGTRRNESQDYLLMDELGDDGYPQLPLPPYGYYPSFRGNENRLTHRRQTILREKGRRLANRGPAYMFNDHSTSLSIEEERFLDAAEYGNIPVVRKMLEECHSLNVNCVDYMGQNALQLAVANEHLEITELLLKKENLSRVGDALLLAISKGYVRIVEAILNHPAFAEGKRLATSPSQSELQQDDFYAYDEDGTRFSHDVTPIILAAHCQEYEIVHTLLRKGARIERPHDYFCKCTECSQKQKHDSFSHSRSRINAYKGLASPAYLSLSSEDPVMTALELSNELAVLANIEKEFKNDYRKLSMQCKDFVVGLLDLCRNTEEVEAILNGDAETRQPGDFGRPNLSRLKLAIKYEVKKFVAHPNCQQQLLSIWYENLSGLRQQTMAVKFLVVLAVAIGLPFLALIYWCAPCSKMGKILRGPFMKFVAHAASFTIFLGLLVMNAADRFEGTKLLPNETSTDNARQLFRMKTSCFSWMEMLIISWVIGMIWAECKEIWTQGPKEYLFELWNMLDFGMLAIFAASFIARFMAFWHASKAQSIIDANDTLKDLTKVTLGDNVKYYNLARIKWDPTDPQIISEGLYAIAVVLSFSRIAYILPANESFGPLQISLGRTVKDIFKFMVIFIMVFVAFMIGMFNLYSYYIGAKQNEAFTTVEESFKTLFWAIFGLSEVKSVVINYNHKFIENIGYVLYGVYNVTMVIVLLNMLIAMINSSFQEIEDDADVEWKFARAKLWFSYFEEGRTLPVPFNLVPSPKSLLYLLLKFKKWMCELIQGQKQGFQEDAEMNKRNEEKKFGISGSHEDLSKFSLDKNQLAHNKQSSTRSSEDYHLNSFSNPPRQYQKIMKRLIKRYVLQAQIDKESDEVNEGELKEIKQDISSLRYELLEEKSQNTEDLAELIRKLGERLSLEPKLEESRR
# Inward rectifier potassium channel 2 (Mus musculus), sequence (P35561 whole entry, looked up): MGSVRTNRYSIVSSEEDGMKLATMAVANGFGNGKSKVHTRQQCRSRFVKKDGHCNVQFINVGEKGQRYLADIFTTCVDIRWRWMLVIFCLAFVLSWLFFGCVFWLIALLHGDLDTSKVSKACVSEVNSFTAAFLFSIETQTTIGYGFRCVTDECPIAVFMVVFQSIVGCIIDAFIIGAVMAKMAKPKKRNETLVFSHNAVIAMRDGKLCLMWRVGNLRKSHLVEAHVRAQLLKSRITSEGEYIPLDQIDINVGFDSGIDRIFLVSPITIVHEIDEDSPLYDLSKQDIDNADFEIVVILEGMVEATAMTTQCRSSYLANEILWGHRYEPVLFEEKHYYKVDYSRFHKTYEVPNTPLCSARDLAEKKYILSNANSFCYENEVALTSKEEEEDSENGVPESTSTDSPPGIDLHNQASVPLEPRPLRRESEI
# Voltage-gated inwardly rectifying potassium channel KCNH2 (Homo sapiens), sequence (Q12809 whole entry, looked up): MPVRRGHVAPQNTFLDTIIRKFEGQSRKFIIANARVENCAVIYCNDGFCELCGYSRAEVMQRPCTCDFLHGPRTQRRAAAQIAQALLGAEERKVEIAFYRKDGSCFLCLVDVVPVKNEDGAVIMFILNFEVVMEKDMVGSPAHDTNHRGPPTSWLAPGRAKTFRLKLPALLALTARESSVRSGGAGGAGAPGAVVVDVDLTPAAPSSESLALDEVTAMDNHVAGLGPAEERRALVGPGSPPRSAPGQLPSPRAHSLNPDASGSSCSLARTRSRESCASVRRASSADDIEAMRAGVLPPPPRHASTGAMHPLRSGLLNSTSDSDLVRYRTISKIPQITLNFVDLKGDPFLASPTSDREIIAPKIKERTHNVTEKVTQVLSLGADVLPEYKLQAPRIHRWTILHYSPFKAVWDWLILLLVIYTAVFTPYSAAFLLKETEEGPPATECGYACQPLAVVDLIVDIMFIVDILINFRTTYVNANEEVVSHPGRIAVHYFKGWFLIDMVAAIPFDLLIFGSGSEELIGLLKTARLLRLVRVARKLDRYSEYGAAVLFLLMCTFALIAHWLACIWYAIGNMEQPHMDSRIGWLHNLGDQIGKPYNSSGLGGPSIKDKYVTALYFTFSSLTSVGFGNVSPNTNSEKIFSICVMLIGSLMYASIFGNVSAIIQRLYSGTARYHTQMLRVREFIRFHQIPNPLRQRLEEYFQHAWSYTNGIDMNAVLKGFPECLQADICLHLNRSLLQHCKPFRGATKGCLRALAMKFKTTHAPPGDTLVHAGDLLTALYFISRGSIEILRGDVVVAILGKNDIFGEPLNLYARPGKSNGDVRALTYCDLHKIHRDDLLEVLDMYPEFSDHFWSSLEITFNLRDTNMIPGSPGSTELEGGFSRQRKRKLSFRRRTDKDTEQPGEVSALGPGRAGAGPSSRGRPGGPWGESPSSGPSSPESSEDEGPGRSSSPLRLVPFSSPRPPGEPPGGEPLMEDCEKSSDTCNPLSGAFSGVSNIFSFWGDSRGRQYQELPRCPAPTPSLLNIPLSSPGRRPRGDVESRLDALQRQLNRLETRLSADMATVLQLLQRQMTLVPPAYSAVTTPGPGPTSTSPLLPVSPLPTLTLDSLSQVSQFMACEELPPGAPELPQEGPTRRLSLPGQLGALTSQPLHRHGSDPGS
# Short transient receptor potential channel 4 (Mus musculus), sequence (Q9QUQ5 whole entry, looked up): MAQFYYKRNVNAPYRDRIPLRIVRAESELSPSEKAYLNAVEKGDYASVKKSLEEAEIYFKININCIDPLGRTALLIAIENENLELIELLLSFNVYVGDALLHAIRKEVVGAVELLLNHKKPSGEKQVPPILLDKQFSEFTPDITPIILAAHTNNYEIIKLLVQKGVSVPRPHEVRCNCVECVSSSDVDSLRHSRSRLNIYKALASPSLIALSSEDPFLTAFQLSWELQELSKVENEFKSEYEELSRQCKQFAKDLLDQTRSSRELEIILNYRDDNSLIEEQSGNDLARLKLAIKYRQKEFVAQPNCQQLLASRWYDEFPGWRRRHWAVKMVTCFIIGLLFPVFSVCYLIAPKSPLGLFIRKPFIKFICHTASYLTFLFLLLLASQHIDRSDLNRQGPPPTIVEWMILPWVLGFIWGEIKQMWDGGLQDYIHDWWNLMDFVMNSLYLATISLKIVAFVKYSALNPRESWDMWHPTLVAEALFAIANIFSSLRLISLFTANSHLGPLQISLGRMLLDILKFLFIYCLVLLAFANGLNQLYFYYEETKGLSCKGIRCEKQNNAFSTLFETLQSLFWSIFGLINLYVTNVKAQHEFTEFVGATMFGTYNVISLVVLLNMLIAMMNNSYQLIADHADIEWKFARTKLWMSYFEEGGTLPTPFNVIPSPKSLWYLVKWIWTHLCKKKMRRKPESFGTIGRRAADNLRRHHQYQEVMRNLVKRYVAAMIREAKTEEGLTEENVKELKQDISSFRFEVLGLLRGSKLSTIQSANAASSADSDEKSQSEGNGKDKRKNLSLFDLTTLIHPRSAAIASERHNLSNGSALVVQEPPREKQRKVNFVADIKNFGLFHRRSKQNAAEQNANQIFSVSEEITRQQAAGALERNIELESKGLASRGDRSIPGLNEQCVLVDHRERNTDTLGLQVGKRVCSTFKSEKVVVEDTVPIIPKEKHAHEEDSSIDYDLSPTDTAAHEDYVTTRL
smiles,measurement,setting,value
COc1cc(-n2c(=S)[nH]c3ccc(C)cc3c2=O)c(Cl)cc1Cl,activity increase over 3SD of controls,[1],2.8% (active)
same,activation over 3SD threshold,[2],-13.6%
same,"potentiation, less the hit threshold",[3],1.9% (active)
same,activity over 3SD threshold,[4],-22.9%
same,outcome,[5],inactive
same,potentiation,[6],22.5% (active)
same,potentiation,[7],153% (active)
same,outcome,[8],inactive
CCOc1cccc(=NC2CCCCC2)c2c(C)[nH]c(C)c12,inhibition,[9],74% (active)
same,inhibition,[10],48% (active)
same,inhibition,[11],56% (active)
same,"activity change, negative = inhibition",[12],-8.98% (active)
same,signal change vs control,[13],-3.5% (active)
same,membrane potential signal change,[14],-146% (active)
same,inhibition,[15],13.9% (active)
same,outcome,[16],inactive
same,outcome,[17],inactive
CN1CCN(c2cc(N3CCNCC3)ccc2[N+](=O)[O-])CC1,membrane potential signal change,[18],-426% (active)
same,inhibition,[19],102% (active)
same,"percent change from control (negative = decrease, positive = increase)",[20],-68% (active)
same,inhibition,[16],72.5% (active)
same,outcome,[17],inactive
O=C(CCCN1CCC2(CC1)C(=O)NCN2c1ccccc1)c1ccc(F)cc1,potentiation,[6],55.5% (active)
same,potentiation,[7],323% (active)
same,outcome,[8],inactive
